Experimental data published in PubChem BioAssay (NCI).
The panel holds about 83,000 compounds, 20% with a hit somewhere; the sample as a whole holds those more often.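 A percent growth of 40 corresponds to 60% growth inhibition; 0 means no net growth; -100 means all cells died. Active threshold: below 10.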 A number with no mark means an inactive call. Active and inactive are the calls of the source.

Key:
Assay in all cases: NCI-60 one-dose screen, 48 h (100 = growth as untreated, 0 = no growth, -100 = all killed)
Settings in all cases: 10 µM unless noted
DU-145 prostate = system: DU-145 prostate
K-562 leukemia = system: K-562 leukemia
MALME-3M melanoma = system: MALME-3M melanoma
MDA-MB-231 breast = system: MDA-MB-231 breast
RXF 393 renal = system: RXF 393 renal
SF-268 CNS = system: SF-268 CNS
SF-295 CNS = system: SF-295 CNS
SF-539 CNS = system: SF-539 CNS
UACC-257 melanoma = system: UACC-257 melanoma
M14 melanoma = system: M14 melanoma
HCT-15 colon = system: HCT-15 colon
HT29 colon = system: HT29 colon
SNB-75 CNS = system: SNB-75 CNS
SNB-19 CNS = system: SNB-19 CNS
U251 CNS = system: U251 CNS
PC-3 prostate = system: PC-3 prostate
SK-MEL-5 melanoma = system: SK-MEL-5 melanoma
UACC-62 melanoma = system: UACC-62 melanoma
LOX IMVI melanoma = system: LOX IMVI melanoma
SK-MEL-28 melanoma = system: SK-MEL-28 melanoma

| SMILES | growth (DU-145 prostate) | growth (K-562 leukemia) | growth (MALME-3M melanoma) | growth (MDA-MB-231 breast) | growth (RXF 393 renal) | growth (SF-268 CNS) | growth (SF-295 CNS) | growth (SF-539 CNS) | growth (UACC-257 melanoma) | growth (M14 melanoma) | growth (HCT-15 colon) | growth (HT29 colon) | growth (SNB-75 CNS) | growth (SNB-19 CNS) | growth (U251 CNS) | growth (PC-3 prostate) | growth (SK-MEL-5 melanoma) | growth (UACC-62 melanoma) | growth (LOX IMVI melanoma) | growth (SK-MEL-28 melanoma) |
| --- | --- | --- | --- | --- | --- | --- | --- | --- | --- | --- | --- | --- | --- | --- | --- | --- | --- | --- | --- | --- |
| CC1(C)S[C@@H]2[C@H](NC(=O)[C@H](C(=O)O)c3cccs3)C(=O)N2[C@H]1C(=O)O | 123% | 105% | 103% | 126% | 116% | 110% | 98.4% | 100% | 96.2% | 102% | 98.7% | 102% | 104% | 105% | 94.4% | 99.2% | 106% | 102% | 99.4% | 116% |
| O=S(=O)(NCCNc1nccc(-c2c(-c3cccc(F)c3)nc3occn23)n1)c1ccc(C(F)(F)F)cc1 | 87.9% | 69.8% | 86.2% | 86.9% | 67.9% | 70.4% | 110% | 109% | 104% | 95.4% | 95.5% | 62.3% | 59.6% | 98% | 92% | 55.2% | 92% | 76.2% | 95.8% | 78.7% |
| COc1cc(/C=C/C(=O)/C=C/c2ccc(-n3ccnc3)cc2)ccc1O | 54.4% | 7.93% (active) | 79.3% | 63.7% | 26.8% | 54.8% | 75.2% | -0.198% (active) | 84.7% | 104% | 82.2% | 3.46% (active) | 62.3% | 76.9% | -0.424% (active) | 62.4% | 74% | 85.2% | -44% (active) | 86.7% |
| c1cc2ccc1CNCCN1CCNCc3ccc(cc3)Oc3ccc(cc3)CNCCN(CCNCc3ccc(cc3)O2)CCNCc2ccc(cc2)Oc2ccc(cc2)CNCC1 | -88.6% (active) | -23.7% (active) | -5.04% (active) | -87% (active) | -30.8% (active) | -88% (active) | 6.02% (active) | -89.2% (active) | 37.5% | 94.8% | 95.4% | -74.7% (active) | -73.1% (active) | -91.2% (active) | -99.7% (active) | -85.5% (active) | 66.1% | -76% (active) | -94.1% (active) | 14.7% |
| Cn1cc(-c2noc(-c3cn(C)c4ncc(Br)cc34)n2)c2cc(Cl)ccc21 | 87% | 66.3% | 35.4% | 57.2% | 105% | 59.1% | 63% | 48.9% | 99.2% | 82.4% | 87.6% | 67.3% | 56.2% | 63% | 97.5% | 80.3% | 83.9% | 78.5% | 65.4% | 86.8% |
| CC(=O)OC[C@]12CC[C@@H]([C@@H](C)C(N)=O)[C@@H]1[C@H]1CC[C@@H]3[C@@]4(C)CC[C@H](OC(C)=O)C(C)(C)[C@@H]4CC[C@@]3(C)[C@]1(C)CC2 | -69.9% [100 µM] (active) | 3.1% [100 µM] (active) | -89% [100 µM] (active) | -88.6% [100 µM] (active) | -64.9% [100 µM] (active) | -61% [100 µM] (active) | -50.8% [100 µM] (active) | -83.9% [100 µM] (active) | -46.2% [100 µM] (active) | -44.3% [100 µM] (active) | -44.1% [100 µM] (active) | -77.7% [100 µM] (active) | -47.8% [100 µM] (active) | -40% [100 µM] (active) | -51.4% [100 µM] (active) | -47.4% [100 µM] (active) | -71.9% [100 µM] (active) | -83% [100 µM] (active) | -85.5% [100 µM] (active) | -73.2% [100 µM] (active) |
| CCCCCCCCCCCCCCNC(=O)Nc1ccc(Cl)c(Cl)c1 | 40.1% | 100% | 22.2% | 27.7% | 24.4% | 46% | 18.6% | 51.1% | 41.4% | 49.2% | 16.9% | 46.6% | 53.7% | 56.3% | 19.8% | 16.7% | 51.3% | 33.6% | 7.74% (active) | 60.9% |
| C=C(C)[C@@H]1CC[C@]2(COC(=O)c3ccccc3C(=O)O)CC[C@]3(C)[C@H](CC[C@@H]4[C@@]5(C)CC[C@H](OC(=O)c6ccccc6C(=O)O)C(C)(C)[C@@H]5CC[C@]43C)[C@@H]12 | 29.7% [100 µM] | 44.7% [100 µM] | 30.7% [100 µM] | -26.2% [100 µM] (active) | -21.9% [100 µM] (active) | 18% [100 µM] | 10.2% [100 µM] | 10.6% [100 µM] | 92.9% [100 µM] | 29.6% [100 µM] | 18.1% [100 µM] | 64.3% [100 µM] | -20.7% [100 µM] (active) | 4.01% [100 µM] (active) | 4.32% [100 µM] (active) | 16.2% [100 µM] | 11.9% [100 µM] | -18.7% [100 µM] (active) | 11.2% [100 µM] | 31.3% [100 µM] |
| C[n+]1c(-c2ccccc2)c2cc(N)ccc2c2ccccc21 | 43.8% | 33.4% | -19.5% (active) | 70.8% | 58.9% | -6.88% (active) | 75.6% | 28.5% | 8.1% (active) | 74.3% | 101% | 31.5% | -0.792% (active) | -2.68% (active) | 11.6% | 58.4% | 0.275% (active) | 0.188% (active) | 40.2% | 10.4% |
| C[C@H]1[C@H](C)CC[C@]2(C(=O)O)CC[C@]3(C)C(=CC[C@@H]4[C@@]5(C)C/C(=C/c6ccco6)C(=O)C(C)(C)[C@@H]5CC[C@]43C)[C@H]12 | -73.1% [100 µM] (active) | 7.11% [100 µM] (active) | -86% [100 µM] (active) | -81.5% [100 µM] (active) | -84% [100 µM] (active) | -58.7% [100 µM] (active) | -79.4% [100 µM] (active) | -80.1% [100 µM] (active) | -39.1% [100 µM] (active) | -43.6% [100 µM] (active) | -71.2% [100 µM] (active) | -67.9% [100 µM] (active) | -55.9% [100 µM] (active) | -52.6% [100 µM] (active) | -64.5% [100 µM] (active) | -67.1% [100 µM] (active) | -91.7% [100 µM] (active) | -94.4% [100 µM] (active) | -91.7% [100 µM] (active) | -79.2% [100 µM] (active) |
| C=C(C)[C@@H]1CC[C@]2(C(=O)NCCCCCCN(CCCN)CCCN)CC[C@]3(C)[C@H](CC[C@@H]4[C@@]5(C)CC[C@H](OCCCN)C(C)(C)[C@@H]5CC[C@]43C)[C@@H]12 | 55% [100 µM] | 1.52% [100 µM] (active) | 43.7% [100 µM] | 37.3% [100 µM] | 69.6% [100 µM] | 99.1% [100 µM] | 92.2% [100 µM] | 79.9% [100 µM] | 88% [100 µM] | 106% [100 µM] | 81.8% [100 µM] | 4.21% [100 µM] (active) | 84.5% [100 µM] | 80.8% [100 µM] | -39.4% [100 µM] (active) | 60.9% [100 µM] | 85.9% [100 µM] | 120% [100 µM] | 5.71% [100 µM] (active) | 101% [100 µM] |
| CC1(C)CC[C@]23CC[C@]4(C)[C@H](CC[C@@H]5[C@@]6(C)C/C(=C/c7cccnc7)C(=O)C(C)(C)[C@@H]6CC[C@]54C)[C@H]2[C@H]1OC3=O | 56.9% [100 µM] | 33% [100 µM] | 31.2% [100 µM] | 35.8% [100 µM] | 38.8% [100 µM] | 66.3% [100 µM] | 46.7% [100 µM] | 63.2% [100 µM] | 31.9% [100 µM] | 52.1% [100 µM] | 42.7% [100 µM] | 23.2% [100 µM] | 19.8% [100 µM] | 59.6% [100 µM] | 34% [100 µM] | 29.8% [100 µM] | -44.4% [100 µM] (active) | 28.4% [100 µM] | 29.2% [100 µM] | 21.4% [100 µM] |
| Fc1ccc(NC(=S)c2ccccc2)cc1 | 106% | 105% | 96.2% | 102% | 109% | 99% | 95.8% | 97.6% | 98.9% | 100% | 102% | 109% | 99.7% | 100% | 98.5% | 100% | 101% | 88.9% | 112% | 102% |
| CC[C@@H]1NC(=O)[C@@H]2CCCCN2C(=O)[C@@H]2CCCN2C(=O)[C@@H](NC(=O)[C@H](Cc2cc(F)cc(F)c2)NC(=O)Nc2ccc(C3CC3)cc2F)[C@H](C)OC(=O)[C@@H]2C[C@@H](C)CN2C1=O | 20% | 10.4% | 16.9% | -31.2% (active) | -4.47% (active) | 22% | -10.1% (active) | 24.1% | 10.7% | 16.8% | 4.6% (active) | 4.98% (active) | 10.4% | 15.7% | 24.5% | 12.5% | -45% (active) | 7.28% (active) | 16.4% | 13.5% |
